Out of some 360,000 compounds screened, about 4,500 (1.2%) were called active. Many of the other results were omitted from the sample, so actives are more common in it than they were. A number with no mark means an inactive call. Cut-off read from the data, not from the text of the source: active = inhibition above about 30%; inactive = the rest.
Assay: GDH-TPI coupling enzyme inhibitors, primary screen, artefact control for M. tuberculosis FBA inhibitor project, biochemical, absorbance, full deck (AID 588335);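 note: 0% = DMSO wells and 100% = wells lacking the enzyme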
Conditions: GDH-TPI coupled enzyme counterscreen, NADH absorbance; at 4.8 µM; hits give high values

SMILES | inhibition
Cc1cn(C)c(=O)n(C)c1=O | -2.08%
CN1C(=O)c2ccc(NC(=O)c3c(F)c(F)c(F)c(F)c3F)cc2C1=O | 10.2%
O=C(NN=Cc1ccc(N2CCOCC2)cc1)c1cc2ccccc2cc1O | 50.6% (active)
Cc1ccccc1-n1cc(CNC(=O)CC2C(=O)NCCN2C/C=C/c2ccccc2)cn1 (stereo unspecified) | -1.22%
COc1ccc(-c2nonc2NC(=O)c2oc3ccc(F)cc3c2C)cc1OC | -4.27%
COc1cc(C(=S)NC2CCCCC2)ccc1O | 2.87%
CCCCCCCCn1c2c(c(=N)c3c1CCC3)CCCC2 | -7.26%
Cc1ccccc1Nc1scc(-c2ccc(Br)cc2)[n+]1-c1ccccc1C | -1.89%
COc1ccc(N/N=C2/CCCCC2=O)cc1 | 1.13%
CC1(C)COC(c2cccn2Cc2ccccc2Cl)=N1 | 12.7%
CC(NC(=O)C(=O)Nc1nccs1)c1ccccc1 (stereo unspecified) | 9.56%
CN1CCCc2cc(C#N)c(=O)[nH]c21 | 34.1% (active)
COCCN(CCOC)S(=O)(=O)c1ccc(C(=O)Nc2nc3c(s2)CCc2ccccc2-3)cc1 | 9.74%
COc1ccc(-c2ccc(Nc3ccc(S(=O)(=O)N4CCCC4)cc3)nn2)cc1OC | 50.4% (active)
COc1ccccc1-n1ccnc(SCC(=O)NC2CCCCC2)c1=O | 7.32%
NC1=NOC(=O)C1C1CCCCC1 (stereo unspecified) | -5.11%
CCOc1cc(/C=N/NC(=O)c2ccncc2)cc(Br)c1O | 0%
CC(C)(C)n1nnnc1C(c1ccccc1F)N1CCN(C(=O)c2ccco2)CC1 (stereo unspecified) | -4.67%
Cc1ccc(/C=N/NC(=O)C(NC(=O)c2ccccc2)c2n[nH]c(=O)c3ccccc23)cc1 (stereo unspecified) | 1.58%

SMILES | inhibition
O=C(Nc1cc(F)ccc1F)c1ccc2c(=O)n3c(nc2c1)CCC3 | 5.36%
O=C(CN1C(=O)S/C(=C\c2ccccc2F)C1=O)NCCCn1ccnc1 | 33.6% (active)
CCn1c(NC(=O)c2ccccc2)c(-c2cccs2)c(=O)c2ccccc21 | 32% (active)
COc1ccc(CNC(=O)C(NS(=O)(=O)c2cccc3nsnc23)C(C)C)cc1 (stereo unspecified) | 1.17%
O=C(NCc1cccnc1)c1cc(C2CCCCN2C(=O)CCc2ccccc2)on1 (stereo unspecified) | 1.83%
Cc1cc2nc(-c3ccc(NC(=O)c4cccnc4)cc3)oc2cc1C | 34.4% (active)
COc1ccc(/C=C(/NC(=O)c2ccc(C)cc2)c2nc3ccccc3[nH]2)cc1OC | 46.6% (active)
CCC(=O)c1ccc(OC(=O)/C=C/c2cc(OC)c(OC)c(OC)c2)cc1 | 14.9%
O=C(CN1CCOCC1)N1CCCc2c1c(=O)oc1ccc(OCc3ccccc3)cc21 | 31.5% (active)
COc1cc(/C=N/NC(=O)c2ccc(N3CCCC3=O)cc2)ccc1O | 43.2% (active)
COc1ccc(-c2c(-c3cc(OC)cc(OC)c3)n(C)c3ccc(-c4ccn[nH]4)cc23)cc1 | 10.2%
CN(C)c1ccc(/C=N/NC(=O)C(O)c2ccc(Br)cc2)cc1 (stereo unspecified) | 30.4%
CN1C(CC(=O)Nc2ccc(Br)cc2)c2ccccc2CC1(C)C (stereo unspecified) | 2.84%
CC1CCCCC1NC(=O)COC(=O)Cc1ccc(Br)cc1 (stereo unspecified) | 0.32%
CC(C)=N/N=C1/NC(=O)C(Cc2ccccc2)S1 (stereo unspecified) | 1.52%
COc1cc(S(=O)(=O)N2CCN(C(=O)C3CC3)CC2)ccc1NC(C)=O | 7.35%
O=C(COC(=O)c1ccc(O)cc1O)c1ccc2c(c1)OCCO2 | -0.63%
CN(C)S(=O)(=O)c1cccc(NC(=O)COc2ccc3ccccc3c2)c1 | 0.32%
CCc1nn(CC(=O)N2CCN(c3cc(C)ccc3C)CC2)c(=O)c2cc3occc3n12 | 3.06%

SMILES | inhibition
Cc1cc(C=O)c(C)n1-c1ccc(NC2CCCCC2)c([N+](=O)[O-])c1 | 0.62%
Cc1cccc(N2O[C@H]3C=CC2CCCC3)n1 | -10.9%
CC(C)CN(CC(C)C)C(=O)CN1c2cccc3cccc(c23)S1(=O)=O | -9.01%
NC(=O)c1nsc(C(=O)N(CCCN2CCOCC2)C(C(=O)NC2CCCCC2)c2ccc(Cl)cc2)c1N (stereo unspecified) | 3.02%
CCOc1ccccc1NC(=O)C1CCCN(S(=O)(=O)c2ccccc2)C1 (stereo unspecified) | 11.6%
Cc1ccccc1/C=C\c1nc(O)c([N+](=O)[O-])c(=O)[nH]1 | 34.9% (active)
Fc1cc(Br)ccc1NC(=S)Nc1cccnc1 | -0.63%
Cc1ccc(C(=O)N/C(=C/C=C/c2ccccc2)C(=O)NCc2ccco2)cc1 | 48.9% (active)
O=C(NCc1ccc2c(c1)OCO2)c1cc2c(s1)CS(=O)(=O)C2 | 3.7%
Cc1cccc(C(C)C)c1NC(=O)COC(=O)C1CC(=O)N(Cc2ccccc2)C1 (stereo unspecified) | -2.1%
COc1ccc(C(=O)Nc2ccc(C3(C#N)CCCC3)cc2)cc1OC | 9.36%
COC(=O)c1cc(S(=O)(=O)N2CCC(C(N)=O)CC2)oc1C | 0.74%
O=C(Cc1ccsc1)N1CCN(S(=O)(=O)c2cc(C(F)(F)F)cc(C(F)(F)F)c2)CC1 | 6.47%
COc1cc(C(F)(F)F)nc2c(Br)c(C(C)(C)C)nn12 | 11.5%
Cc1ccc(NC(=O)c2ccc(Oc3ncccn3)cc2)cc1 | 11.6%
CCOc1ccc(NC(=O)CSc2nc3ccccc3c(=O)n2Cc2cccs2)cc1 | 6.55%
Cc1ccc2c(O)c(Cc3ccccc3)c(=O)[nH]c2n1 | 12.7%
Cc1ccccc1C(=O)Nc1ccccc1Sc1ccccc1 | -10.9%

Source: PubChem BioAssay AID588335 (The Scripps Research Institute Molecular Screening Center, 2011)
